# Source: PubChem (National Center for Advancing Translational Sciences (NCATS))
# JMJD2A Tudor: JMJD2A Tudor domain (human) inhibition; O75164; AlphaScreen JMJD2A-Tudor / H3K4me3 peptide binding; Potency, µM (highest dose often 114 µM), most hits filed as inhibitors; hit rate 4.4% among 390,000; also: nearly all actives have a fitted effect of over 50% in size
# Six1-Eya2 inh: inhibitors of human Six1/Eya2 interaction; activity change, % (concentration not given with the values); Q15475+O00167; hit rate 0.56% among 360,000; AlphaScreen GST-Six1/His-Eya2 binding, biochemical; hits give low values; AID 651725; in the data active = activity change below about -65%; inconclusive = mostly about -30% to -63%
# Target sequence (O00167 whole entry, looked up): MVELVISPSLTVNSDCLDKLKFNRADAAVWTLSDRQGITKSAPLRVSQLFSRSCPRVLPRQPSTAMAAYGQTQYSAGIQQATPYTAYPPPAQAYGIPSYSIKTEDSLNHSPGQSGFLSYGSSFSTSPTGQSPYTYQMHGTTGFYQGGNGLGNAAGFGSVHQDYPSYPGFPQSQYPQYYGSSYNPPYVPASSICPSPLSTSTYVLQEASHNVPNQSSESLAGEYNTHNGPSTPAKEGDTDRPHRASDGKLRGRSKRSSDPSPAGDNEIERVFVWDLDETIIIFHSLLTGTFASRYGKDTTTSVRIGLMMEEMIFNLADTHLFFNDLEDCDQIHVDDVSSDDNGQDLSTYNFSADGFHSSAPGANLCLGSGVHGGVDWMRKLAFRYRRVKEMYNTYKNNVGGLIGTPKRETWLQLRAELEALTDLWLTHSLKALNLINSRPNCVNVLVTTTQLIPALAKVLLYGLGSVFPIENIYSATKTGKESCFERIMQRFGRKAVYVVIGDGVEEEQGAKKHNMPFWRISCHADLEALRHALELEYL
# Target sequence (Q15475 whole entry, looked up): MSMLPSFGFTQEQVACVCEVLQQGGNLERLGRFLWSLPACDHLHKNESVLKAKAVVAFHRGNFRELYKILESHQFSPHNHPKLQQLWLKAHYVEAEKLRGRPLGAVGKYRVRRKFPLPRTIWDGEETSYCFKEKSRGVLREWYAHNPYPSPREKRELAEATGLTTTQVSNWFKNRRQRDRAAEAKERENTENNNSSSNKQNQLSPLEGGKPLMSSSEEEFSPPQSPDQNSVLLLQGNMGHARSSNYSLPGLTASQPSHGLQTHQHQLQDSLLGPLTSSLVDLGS
#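 Compounds are tested against tagged Six1 and Eya2 proteins bridged by glutathione donor and nickel acceptor beads; after a one-hour incubation at 37 °C without light, AlphaScreen emission is recorded.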
# HP1b chromo inh: inhibitors of HP1-beta chromodomain binding to methylated histone tails | P83916 | AlphaScreen HP1-beta / biotin-H3K9me3 peptide binding | hit rate 0.56% among 390,000 | Potency, µM (titrated, usually from 114 µM), usual class: inhibitors; also: nearly all actives have a fitted effect of over 70% in size
#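 HP1-beta protein (50 nM final) preincubated 30 min at room temperature with biotinylated H3(1-18)K9me3 peptide (50 nM) in PBS pH 7.4, 0.01% Tween-20, then compound added for 30 min. AlphaScreen streptavidin donor/nickel chelate acceptor beads (10 ug/mL final), 30 min dark, luminescence read.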
# TDP1 inh: inhibitors of human tyrosyl-DNA phosphodiesterase TDP1; AID 485290; hit rate 0.28% among 350,000; Q9NUW8; Potency, µM (titrated, usually from 130 µM), hits mostly inhibitors; recombinant TDP1, AlphaScreen DNA substrate cleavage; also: nearly all actives have a fitted effect of over 40% in size
#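 Steps: enzyme plus compound, 15 min RT; add biotin/phosphotyrosine-FITC oligonucleotide (15 nM final), react 5 min; add donor/acceptor beads (10 ug/ml final), 10 min; read AlphaScreen. Tdp1 at 1 nM final.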
# BAZ2B block: BAZ2B (human) inhibition; hit rate 4.4% among 360,000; Q9UIF8; AlphaScreen BAZ2B-H3K14Ac peptide displacement; Potency, µM (titrated, usually from 114 µM), most hits filed as inhibitors; AID 504333; also: nearly all actives have a fitted effect of over 60% in size
#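 AlphaScreen displacement: compounds (up to 110uM) incubated 30 min at room temperature with a preformed 50 nM BAZ2B/50 nM biotinylated H3K14Ac peptide complex in PBS pH 7.4 with Tween-20. Donor and acceptor beads at 10 ug/mL final added, 20 min light-protected before reading.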
# CtBP-E1A blk: inhibitors of CtBP/E1A interaction; AlphaScreen GST-E1A/His-CtBP binding, 1536-well; hits give low values; activity change, % (test concentration not listed); hit rate 0.49% among 340,000; in the data active = activity change below about -65%; inconclusive = mostly about -30% to -63%
#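 In 5 uL wells, 23 nL compound meets equimolar GST-E1A and His-CtBP (5X stock 125 nM each) for 2 h, 37 °C. Beads (5X, 50 ug/mL) then 1 h, 37 °C, dark.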
# Numbers stand for hits; 0 = inactive; ? = inconclusive; - = no result shown; ! = not active in a repeat; [ ] = remark or other dose. Most compounds without a hit are left out; they make up all but 5.3% or so of the library. Unless noted, calls follow the shape of the dose curve; as a rule, active = well fitted inhibition curve with a large enough effect; inconclusive = small, poorly fitted or top-dose-only effect; inactive = no such curve, though single readings can be large or run the other way.
SMILES,JMJD2A Tudor,Six1-Eya2 inh,HP1b chromo inh,TDP1 inh,BAZ2B block,CtBP-E1A blk
Cc1nc2ccc(NC(=O)c3cc([N+](=O)[O-])cc([N+](=O)[O-])c3Cl)cc2s1,56.2µM,0,?,0,?,0
COC(=O)C1CCN(c2c([N+](=O)[O-])cc(C(F)(F)F)cc2[N+](=O)[O-])CC1,0[11.4 µM],?,?,0,35µM,0
COc1ccc(-c2c(C)c3ccc(O)c(CN4CCCCC4)c3oc2=O)cc1OC,0,-,0,0,0,-
CCc1ccc(NC(=O)Cn2nnc(-c3ccccc3N)n2)cc1,0,-,0,0,0,-
Cc1cccc(NC(=O)CSc2nc(-c3cccs3)nc3cc(=O)[nH]n23)c1,?,-,?,0,79.4µM,-
OC[C@@H]1[C@@H](c2ccc(Cl)cc2)C(c2cccc(Cl)c2)=NN1c1ccccc1,0,0,0,40µM!,-,0
CC(=O)Nc1ccc(NC2=C/C(=N/S(=O)(=O)c3cccs3)c3ccccc3C2=O)cc1,50.1µM,0,50.1µM,0,3.55µM,0
Cc1ccc(S(=O)(=O)NCc2cn3c(C)csc3n2)cc1,0,0,0,0,0,0
CC(C)(C)NCCOc1ccc(Br)cc1,3.5µM,0,0,0,?,0
CCCCC#Cc1ccccc1CC(=O)Nc1ccccc1,?,0,0,50.1µM,?,0
O=C(N/N=C\c1ccc(O)c([N+](=O)[O-])c1)C1COc2ccccc2O1 (stereo not drawn),0,0,0,0,0,-
CN(Cc1ccccc1)Cc1nc2c([nH]1)c(=O)[nH]c(=O)n2C,1µM,0,0,0,0,0
O=C(CN1CCOc2ccccc21)NCc1ccco1,0,0,0,0,0,0
COc1ccc(C(=O)N2CCN(C(=O)c3ccc(-c4ccccc4)cc3)CC2)cc1OC,0,0,0,0,0,0
O=C(NNC(=O)c1ccccc1[N+](=O)[O-])c1ccccn1,0,-77.2,0,0,0,0
Cc1cc2c(s1)c1cnn(Cc3ccccc3F)c(=O)c1n2C(C)C,0,-,-,0,-,-
Cc1ccccc1C(=O)OCC(=O)NCc1ccco1,?,0,0,?,-,0
Cc1ccc(C)c(-n2c(-c3cccnc3)n[nH]c2=S)c1,22µM,0,0,?,?,0
O=C(Nc1ccccc1OCc1cc(=O)n2ccccc2n1)Nc1ccccc1C(F)(F)F,0,-,0,0,0,-
CCOc1cc(C(=O)Nc2cc3c(cc2N2CCCC2)n(C)c(=O)c(=O)n3C)cc(OCC)c1OCC,0,-,0,0,0,-
CC(C)=CCC12Oc3cc(O)ccc3C1(O)Oc1cc(O)c([C@H]3C=C(C)CC(c4ccc(O)cc4O)[C@H]3C(=O)c3ccc(O)cc3O)c(O)c1C2=O (stereo partly drawn),40µM,0,0,-,-,0
CC1CCC2C(=O)N(c3ccc(C(=O)Oc4cccc5cccnc45)cc3)C(=O)C2C1 (stereo not drawn),56µM,?,0,0,50µM,0
Cc1ccc(NS(=O)(=O)c2ccc3ccccc3c2)cc1C,0,-,-,0,-,-
O=c1c2ccccc2sn1-c1cc(S(=O)(=O)N2CCOCC2)ccc1N1CCOCC1,4µM,0,8.9µM,0,3.5µM,0
O=C(CSc1cccc2cccnc12)N/N=C/c1ccc(F)cc1,0,-67.0,0,0,0,?
SMILES,JMJD2A Tudor,Six1-Eya2 inh,HP1b chromo inh,TDP1 inh,BAZ2B block,CtBP-E1A blk
CC1=NOC(=O)/C1=C\c1ccc(-c2ccccc2Br)o1,20µM,0,?,0,25µM,0
CCOC(=O)c1c(NC(C)=O)c2c3c(sc2n1Cc1nc(-c2cccc(C)c2)oc1C)CCCC3,0,-,0,0,0,-
CN=C1C([N+](=O)[O-])=CC=C2C1=NC1(CCCCC1)N2O,0,0,0,0,?,0
Cc1nc2c(nnn2Cc2ccccc2)c(=O)[nH]1,8.9µM,0,?,0,-,0
CCOC(=O)c1cccc(-n2c(C)cc(C=O)c2C)c1,0,?,?,0,?,0
CC(Oc1ccccc1)C(=O)Nc1ccc(S(=O)(=O)N2CCN(C)CC2)cc1 (stereo not drawn),0,0,0,-,0,0
COc1cc(NC(=O)Cn2nc3c(cc2=O)CC(C)CC3)cc(OC)c1OC (stereo not drawn),0,-,0,0,0,-
S=C(NCc1ccc2c(c1)OCO2)NC1CC1,0,0,0,0,0,0
CCOC(=O)c1nnn(-c2ccc([N+](=O)[O-])cc2[N+](=O)[O-])c1C,0,0,0,0,0,-65.6
COc1ccccc1C(=O)Nc1nc2ccccc2s1,0,0,0,-,0,0
COc1ccc(-c2cc(-c3n[nH]c(=S)n3-c3ccccc3Cl)[nH]n2)cc1,0,0,0,0,0,0
CC(C)n1c(=O)c2oc3ccccc3c2n(CC(=O)Nc2ccccc2Cl)c1=O,0,-,0,0,0,-
COc1ccc(-n2c(COc3ccc(Cl)cc3)nnc2SCc2ccc(C#N)cc2)cc1,0,0,0,0,0,0
CCOc1ccc(C(=O)OCC(=O)Nc2cccnc2Cl)cc1OCC,0,0,0,0,-,0
Cc1ccc(C(=O)Nc2cccc(O)c2)cc1S(=O)(=O)N1CCCCCC1,0,?,0,0,0,0
CCC(=O)Nc1ccc2nc3c(=O)[nH]c(=S)[nH]c3nc2c1,56.2µM,?,?,-,50.1µM,?
Cc1ccc(/C=N/n2c(-c3ccco3)n[nH]c2=S)cc1,10µM,0,56µM,0,?,0
Cc1c(C(=O)OCC(=O)NCc2ccco2)cccc1[N+](=O)[O-],?,0,0,0,50µM,0
CCC(c1nnnn1Cc1ccco1)N1CCN(c2cc(Cl)ccc2C)CC1 (stereo not drawn),50µM,0,?,0,?,0
COc1ccc(NC(=O)COC(=O)CNS(=O)(=O)/C=C/c2ccccc2)cc1OC,0,0,0,0,0,-
O=C(CSc1nnc(-c2ccco2)o1)c1ccc[nH]1,0,0,0,0,45µM,0
O=S(=O)(c1ccc(F)cc1)N1CCN(CC(O)COc2ccccc2F)CC1 (stereo not drawn),7.94µM,0,25.1µM,-,20µM,0
O=C1c2ccccc2C(=O)N1c1ncccc1O,0,-,-,0,-,-
O=C(O)CCc1ccc(-c2ccccc2)n1Cc1ccco1,?,0,0,0,50µM,0
Cc1cc(=O)oc2cc(OCC(=O)N/N=C/c3ccccc3O)ccc12,0,0,0,0[0.0935 µM],0,0
